An excerpt weighted towards active compounds, which were near 7.4% of everything screened.
ELG1 genotoxic = inducers of genotoxicity in HEK293T ELG1-luciferase cells; HEK293T ELG1-luciferase reporter, luminescence, 16 h; Potency, µM (titrated, usually from 46 µM), for inactives: at the highest dose activity change, positive = activation, usual class: activators; actives 1.3% (n = 330,000); AID 504466; further: % of control where 0% means no effect; nearly all actives have a fitted effect of over 60% in size
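Step 1: seed 2,000 HEK293T ELG1-luciferase cells per well. Step 2: add compound or DMSO, incubate 16 hr at 37 °C. Step 3: ONE-Glo, 30 min at room temperature, read luminescence.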
FLuc modulator = inhibits or activates purified firefly luciferase, miR-21 counter-screen. purified FLuc, Km substrates, luminescence inhibition. Potency, µM (titrated, usually from 57.5 µM), for inactives: top-dose activity change, negative = inhibition, hits mostly inhibitors. actives 6.9% (n = 360,000). P08659. AID 588342;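 further: plate controls were vehicle for no effect and reference inhibitor for full effect; nearly all actives have a fitted effect of over 55% in size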
Target sequence (P08659 whole entry, looked up): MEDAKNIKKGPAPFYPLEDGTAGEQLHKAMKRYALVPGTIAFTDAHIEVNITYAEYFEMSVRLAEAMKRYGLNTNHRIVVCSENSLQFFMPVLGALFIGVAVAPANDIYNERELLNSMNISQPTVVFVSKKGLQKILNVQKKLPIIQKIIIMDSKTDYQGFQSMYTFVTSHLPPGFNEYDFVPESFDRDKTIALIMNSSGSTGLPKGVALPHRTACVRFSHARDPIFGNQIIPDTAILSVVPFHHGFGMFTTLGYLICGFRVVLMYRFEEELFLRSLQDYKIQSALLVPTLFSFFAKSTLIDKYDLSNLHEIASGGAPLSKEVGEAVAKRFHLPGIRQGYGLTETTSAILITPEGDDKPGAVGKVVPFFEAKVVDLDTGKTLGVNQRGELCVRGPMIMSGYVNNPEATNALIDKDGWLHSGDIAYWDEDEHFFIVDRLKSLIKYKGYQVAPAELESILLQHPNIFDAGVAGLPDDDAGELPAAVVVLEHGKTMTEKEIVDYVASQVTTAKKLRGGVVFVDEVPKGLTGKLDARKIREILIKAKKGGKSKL
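Biochemical qHTS of compounds, final roughly 60 µM downward over six points, against 10 nM purified firefly luciferase using Km concentrations of substrates (10 uM D-luciferin, 10 uM ATP) in Tris acetate pH 7.5 buffer; luminescence output.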
Luc counter = counter-screen: inhibitors of Kinase-Glo firefly luciferase; Q27757; Kinase-Glo luciferase, ATP luminescence, 8 min; Potency, µM (doses to about 38.3 µM), for the others: at the highest dose activity change, negative = inhibition, hits mostly inhibitors; actives 0.28% (n = 200,000); AID 1379; further: on the % scale 0 is the no-effect control and ±100 the full control effect; nearly all actives have a fitted effect of over 60% in size
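Compound is pinned into ATP-containing buffer (10 uM ATP, imidazole pH 7.2, 7 mM MgCl2). Kinase-Glo luciferase reagent is then added. Light output is recorded following an 8-min room-temperature incubation.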
Rab9 promoter act = activators of Rab9 promoter; Huh7 Rab9 promoter-luciferase reporter, luminescence, 24 h; Potency, µM (doses to about 9.22 µM), without a hit: at the top dose activation, negative = inhibition, most hits filed as activators; actives 2.8% (n = 320,000); AID 485297; further: % of control where 0% means no effect; nearly all actives have a fitted effect of over 60% in size
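Steps: seed 1500 Huh7 Rab9-luc cells per well, rest 2 h at 37 °C; add compound in DMSO; incubate 24 h; add luciferase reagent, 10 min ambient; read luminescence.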
SMN2 splice up = SMN2 splice variant enhancement; actives 2.8% (n = 210,000); AID 1458; HEK293 SMN2-luciferase splicing reporter, luminescence, 30-36 h; Potency, µM (highest dose often 46.1 µM), for inactives: at the top dose activity change, positive = activation, most hits filed as activators; further: % of control where 0% means no effect; nearly all actives have a fitted effect of over 55% in size
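HEK293 cells carry an SMN2 […]–luciferase reporter in which exon 7 inclusion puts luciferase in frame. Cells were plated 10-12 h before compound addition, then incubated 30-36 h at 37C. ONE-Glo luminescence was read; sodium butyrate at 4.5 mM final served as control.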
NPC1 prom act = NPC1 promoter activation | Huh7 NPC1 promoter luciferase reporter, 24 h | Potency, µM (titrated, usually from 9.22 µM), without a hit: at the highest dose activation, hits mostly activators | actives 2.4% (n = 320,000); further: % of control where 0% means no effect; nearly all actives have a fitted effect of over 60% in size
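Stable NPC1-promoter luciferase Huh7 line; cpd (DMSO) 24 h, 37 °C, 5% CO2; Amplite luciferase reagent 10 min RT; luminescence readout. qHTS format.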
* = called active by the depositor; ? = inconclusive; · = no result given; [ ] = another dose, or the depositor's remark. The call rests on the fitted dose curve; in most records, active means well fitted curve in the direction sought with a large enough effect; inconclusive means small, poorly fitted or top-dose-only effect, or another doubt; inactive means no such curve, though single readings can be large; an effect the other way counts as inactive or inconclusive. Potency means the concentration at half of the fitted maximal effect.

SMILES | ELG1 genotoxic | FLuc modulator | Luc counter | Rab9 promoter act | SMN2 splice up | NPC1 prom act
COC(=O)c1sc(NC(=O)COc2ccc(C)cc2)nc1C | 5.6% | 16.9µM* | -1.7% | 11.3% | 5.6% | -0.8%
COc1ccc(C2CC2C(=O)c2ccccn2)cc1 (stereo not drawn) | 6.0% | 16.9µM* | 0.1% | ? | 11.6% | ?
O=C(Nc1nsc(-c2ccccc2)n1)c1ccc(F)cc1 | ? | 9.53µM* | -7.7% | 2.24µM* | ? | 3.55µM*
O=C(Nc1ccc(F)cc1)c1ccccc1F | · | 21.3µM* | -9.7% | · | 7.2% | ·
COc1ccc(-n2ccnc(NCc3cccs3)c2=O)cc1 | · | -13.4% | · | · | · | ·
CCOC(=O)C1=C(C)NC(C)=C(C(=O)OCC)C1c1ccc(O)cc1 | 14.4% | 2.7% | -0.4% | 11.8% | 12.6µM* | 0.3%
Cc1cc(-c2n[nH]c(=S)o2)c(C)n1-c1ccccc1 | ? | 3.01µM* | -2.1% | 2.51µM* | 7.08µM* | ?
CCOC(=O)c1c(C)c(-c2ccccc2)n(CC(=O)NCCc2cccc(C)c2)c1C | · | -1.7% | · | · | 7.9% | ·
Cc1ccc(S(=O)(=O)N2CCC(N3CCN(Cc4ccccc4)C(=O)C3=O)CC2)cc1C | · | -5.3% | · | · | · | ·
O=C(Nc1cccc(-c2ccc(N3CCOCC3)nn2)c1)c1ccccc1Cl | 11.3% | 1.69µM* | · | 3.55µM* | · | ?
CCOc1ccccc1C(=O)Nc1ccc(S(=O)(=O)N2CCOCC2)cc1 | 2.1% | 6.0% | -0.8% | 1.8% | 1.8% | -1.2%
Cc1ccc(-c2nc3ccccc3[nH]2)cc1NC(=S)NC(=O)c1ccccc1Br | -0.5% | 5.36µM* | -2.0% | 1.8% | -52.9% | -3.7%
CCN(CCn1cccn1)C(=O)CCc1nnc(CCCc2ccccc2)o1 | 16.4µM* | 15.1µM* | -4.9% | 2.82µM* | 11.2µM* | ?
O=C(CN1CCOCC1)Nc1nc2cc([N+](=O)[O-])ccc2s1 | -1.7% | -12.6% | -2.2% | -2.0% | -2.7% | 0.8%
CC(=O)Nc1ccc(NC(=O)c2ccccc2F)cc1 | ? | ? | -1.9% | -5.5%[1.84 µM] | ? | 15.7%
COc1ccc(CNC(=O)CN(c2ccccc2)S(=O)(=O)c2ccccc2[N+](=O)[O-])cc1 | -10.3% | -1.2% | -1.3% | -1.8% | · | -2.5%
CCOc1ccc(NC(=O)N2CC3CCCN3c3ccccc32)cc1 (stereo not drawn) | · | -12.8% | · | · | · | ·
CC(=O)c1ccc(NC(=O)C2CCC(CNS(=O)(=O)c3cccs3)CC2)cc1 (stereo not drawn) | · | -4.6% | · | · | 11.0% | ·
CCCCCOC(=O)CSc1ncnc2sc3c(c12)CCC(C)C3 (stereo not drawn) | · | -3.0% | · | · | 3.4% | ·
Cc1cccc(C)c1OCc1cc(C(=O)NCc2ccc(Cl)s2)no1 | -2.4% | -2.2% | · | -0.3% | · | -6.1%
COc1ccc(-c2csc(C3=C(O)CN(CCCN4CCCC4=O)C3=N)n2)cc1OC | 1.1% | 8.49µM* | 6.9% | 13.3% | ? | -3.0%
CC1CCN(C(=O)c2ccc(N3CCOCC3)c([N+](=O)[O-])c2)CC1 | 1.4% | · | · | · | · | ·
CC(=O)Nc1cccc(OCCCNC(=O)c2ccc(C(C)(C)C)cc2)c1 | -0.3% | 19µM* | · | 17.2% | · | 14.2%
COc1ccc(C[N+](C)(C)N)cc1OC | · | · | -3.5%[7.66 µM] | · | -7.8%[9.22 µM] | ·
CCc1nnc(NC(=O)CSc2ccc(-c3nc4ccccc4[nH]3)cn2)s1 | ? | ? | -10.7% | 2.51µM* | ? | ?
SMILES | ELG1 genotoxic | FLuc modulator | Luc counter | Rab9 promoter act | SMN2 splice up | NPC1 prom act
CC1CCCC(C)N1C(=O)CSc1nnc(-c2cccs2)o1 (stereo not drawn) | ? | 12µM* | -0.8% | 1.58µM* | 11.2µM* | 1.12µM*
COc1ccc(/C(O)=C(\C#N)c2nc3ccccc3n2C)cc1OC | 2.8% | -17.0% | -6.0% | 0.0% | -14.5% | 0.3%
O=C(Oc1ccccc1)N1CCCC1 | -0.1% | -0.8% | · | 1.8% | · | 6.9%
CN(C)C(=O)NC(Nc1ccc(Cl)cc1Cl)C(Cl)(Cl)Cl (stereo not drawn) | -3.8% | 2.8% | -3.2% | -5.6% | -7.1% | -2.6%
Cc1cc(C)c(C(=O)CSc2nnc(N)s2)cc1C | 8.6% | -18.5% | · | 14.9% | · | 23.3%
CN(C)c1ccc(/C=C(/C#N)C(=O)NCc2ccccc2)o1 | ? | ? | 4.0% | ? | 12.6µM* | ?
COc1ccc([N+](=O)[O-])cc1NCc1ccccc1 | ? | 0.6% | -0.7% | -3.3% | 31.6µM* | -4.2%
COCCn1c(C)cc(C(=O)COC(=O)c2ccccc2Br)c1C | 0.206µM* | 0.0953µM* | · | -11.2% | · | -6.7%
CCN(Cc1ccccc1)c1ccc(N=Nc2nn(C)c(C)c2[N+](=O)[O-])cc1 | 10.8% | 15.1µM* | -7.6% | 25.2% | ? | 19.5%
COc1ccc(-n2nc(C(=O)NCC(=O)N3CCN(C)CC3)c3ccccc3c2=O)cc1 | 3.5% | 15.1µM* | · | -0.3% | · | -2.9%
O=C(NC(Cc1ccccc1)C(=O)O)/C(=C\c1ccc(Cl)cc1)NC(=O)c1ccco1 (stereo not drawn) | -1.4% | -0.9% | · | -0.2% | · | 7.5%
Cc1c(NS(C)(=O)=O)cccc1-c1nc2cccnc2s1 | -7.2% | 16.9µM* | · | ? | · | ?
O=S(=O)(c1ccc2oc3ccc(S(=O)(=O)N4CCCCC4)cc3c2c1)N1CCCCC1 | -0.3% | -0.8% | 0.4% | -4.1% | -19.8% | -3.9%
O=C(Nc1ccc(S(=O)(=O)Nc2ncccn2)cc1)c1nn(Cc2ccccc2)c(=O)c2ccccc12 | -0.7% | -1.0% | · | 0.0% | · | -0.5%
O=C(N/N=C/c1c[nH]c2ccccc12)c1ccn(Cc2ccc(Cl)cc2Cl)n1 | -12.4% | ? | -8.6% | -1.6% | -7.2% | -5.7%
Cc1nnc2c3ccccc3c(-c3cccs3)nn12 | 12.6µM* | -0.1% | 0.8% | 0.3% | 11.2µM* | -21.9%
O=C(N/N=C/c1ccco1)c1cc(-c2cccc3ccccc23)n[nH]1 | 8.9% | 16.9µM* | -2.8% | -2.6% | -15.1% | 22.5%
c1ccc(-n2ncc3c(NCc4cccs4)ncnc32)cc1 | 10.3µM* | 12µM* | 0.3% | 2µM* | 11.2µM* | 3.55µM*

Screening data (PubChem)
